Results as given in PubChem BioAssay (EPA / NIEHS).
Activity calls are given as the source filed them. Rule for the calls: active = hit-call score of the fitted dose curve at least 0.9, where 1 is the maximum; inactive = score below 0.9.

What was measured:
Settings in all cases: mRNA level, 48 h; actives raise or lower the signal
[1] = read-out: Insulin Like Growth Factor 1 (IGF1), IGF1 (gene 3479); assay: LTEA_HepaRG_IGF1: Life Technologies and Expression Analysis (LTEA) Assay for Insulin Like Growth Factor 1 (IGF1) using HepaRG (AID 2283506)
In short: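 Differentiated human HepaRG cells were dosed for 48 h in serum-free induction medium with 0.5% DMSO, eight half-log concentrations up to 100 uM, in duplicate. IGF1 mRNA was quantified by qRT-PCR normalized to ACTB, GAPDH, POLR2A; bidirectional fitting versus DMSO.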

[2] = read-out: Intercellular Adhesion Molecule 1 (ICAM1), ICAM1 (gene 3383); assay: LTEA_HepaRG_ICAM1: Life Technologies and Expression Analysis (LTEA) Assay for Intercellular Adhesion Molecule 1 (ICAM1) using HepaRG (AID 2283507)
In short: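 HepaRG, 48 h exposure, 8-pt half-log series from 100 uM, 0.5% DMSO vehicle, duplicates. Readout: TaqMan qRT-PCR mRNA, housekeeping-normalized (ACTB/GAPDH/POLR2A). Bidirectional curve fit vs DMSO baseline.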

[3] = read-out: Insulin-like growth factor-binding protein 1 (IGFBP1), IGFBP1 (gene 3484); assay: LTEA_HepaRG_IGFBP1: Life Technologies and Expression Analysis (LTEA) Assay for Insulin-like growth factor-binding protein 1 (IGFBP1) using HepaRG (AID 2283508)
In short: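 qRT-PCR mRNA read-out (TaqMan, Fluidigm array), normalised to three housekeeping genes; HepaRG cells, 48 h exposure, 8-pt half-log series from 100 uM, 0.5% DMSO vehicle; bidirectional curve fit vs DMSO baseline.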

[4] = read-out: Interleukin 6 (IL6), IL6 (gene 3569); assay: LTEA_HepaRG_IL6: Life Technologies and Expression Analysis (LTEA) Assay for Interleukin 6 (IL6) using HepaRG (AID 2283509)
In short: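 Differentiated human HepaRG cells, plated 48 h then switched to serum-free induction medium, were exposed in duplicate for 48 h to eight half-log concentrations up to 100 uM in 0.5% DMSO. IL6 mRNA measured by qRT-PCR, normalized to ACTB/GAPDH/POLR2A.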

[5] = read-out: Potassium channel subfamily K member 1 (KCNK1), KCNK1 (gene 3775); assay: LTEA_HepaRG_KCNK1: Life Technologies and Expression Analysis (LTEA) Assay for Potassium channel subfamily K member 1 (KCNK1) using HepaRG (AID 2283511)
In short: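 Differentiated human HepaRG cells in serum-free induction medium were exposed in duplicate for 48 h to 8 half-log concentrations up to 100 uM in 0.5% DMSO. KCNK1 mRNA was measured by TaqMan qRT-PCR, normalized to ACTB, GAPDH and POLR2A, and fitted bidirectionally versus DMSO.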

[6] = read-out: Keratin 19 (KRT19), KRT19 (gene 3880); assay: LTEA_HepaRG_KRT19: Life Technologies and Expression Analysis (LTEA) Assay for Keratin 19 (KRT19) using HepaRG (AID 2283512)
In short: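 HepaRG, 48 h chemical exposure, 8-pt half-log CRC from 100 uM, 0.5% DMSO vehicle, duplicates. Readout: TaqMan qRT-PCR of KRT19 mRNA, housekeeping-normalized (ACTB/GAPDH/POLR2A). Bidirectional fit vs DMSO baseline.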

[7] = read-out: JUN Transcription Factor, JUN (gene 3725); assay: LTEA_HepaRG_JUN: Life Technologies and Expression Analysis (LTEA) Assay for JUN Transcription Factor using HepaRG (AID 2283513)
In short: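 Differentiated HepaRG cells were exposed to chemicals for 48 h in serum-free induction medium, 8 concentrations from 100 uM in half-log steps, 0.5% DMSO vehicle, in duplicate. JUN mRNA was quantified by TaqMan qRT-PCR, normalized to ACTB, GAPDH, POLR2A.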

[8] = read-out: Lipase C (LIPC), LIPC (gene 3990); assay: LTEA_HepaRG_LIPC: Life Technologies and Expression Analysis (LTEA) Assay for Lipase C (LIPC) using HepaRG (AID 2283514)
In short: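 Differentiated human HepaRG cells in serum-free induction medium were exposed in duplicate for 48 h to eight concentrations (top 100 uM, half-log steps, 0.5% DMSO). LIPC mRNA was quantified by TaqMan qRT-PCR, normalized to ACTB, GAPDH and POLR2A, with bidirectional fitting versus DMSO.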

[9] = read-out: Lipoprotein lipase (LPL), LPL (gene 4023); assay: LTEA_HepaRG_LPL: Life Technologies and Expression Analysis (LTEA) Assay for Lipoprotein lipase (LPL) using HepaRG (AID 2283515)
In short: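 Differentiated human HepaRG cells in serum-free induction medium were exposed in duplicate for 48 h to eight half-log concentrations (top 100 uM) in 0.5% DMSO. LPL mRNA was quantified by TaqMan qRT-PCR, normalized to ACTB, GAPDH and POLR2A.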

[10] = read-out: MicroRNA 122 (MIR122), gene 406906; assay: LTEA_HepaRG_MIR122: Life Technologies and Expression Analysis (LTEA) Assay for MicroRNA 122 (MIR122) using HepaRG (AID 2283516); note: the transcript read is the microRNA miR-122
In short: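 Differentiated human HepaRG cells were exposed 48 h in serum-free induction medium to eight half-log concentrations (top 100 uM, 0.5% DMSO). Transcript level was measured by TaqMan qRT-PCR, normalized to ACTB, GAPDH and POLR2A, and fitted bidirectionally versus DMSO.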

[11] = read-out: matrix metalloproteinase-10 (MMP10), MMP10 (gene 4319); assay: LTEA_HepaRG_MMP10: Life Technologies and Expression Analysis (LTEA) Assay for matrix metalloproteinase-10 (MMP10) using HepaRG (AID 2283517)
In short: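 HepaRG, collagen I, ~100,000 cells/well; serum-free induction medium; 48 h exposure, duplicate, 8-pt half-log to 100 uM, 0.5% DMSO. Readout: TaqMan qRT-PCR, normalized to ACTB/GAPDH/POLR2A; bidirectional fit vs DMSO.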

MYC, MYC (gene 4609) = assay: LTEA_HepaRG_MYC: Life Technologies and Expression Analysis (LTEA) Assay for MYC using HepaRG (AID 2283518)
In short: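 qRT-PCR read-out of MYC transcript (Fluidigm TaqMan, housekeeping-normalized) after 48 h chemical exposure of HepaRG cells; eight concentrations, top 100 uM, half-log steps. Bidirectional curve fitting against 0.5% DMSO vehicle baseline.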

[12] = read-out: Paternally Expressed 10 (PEG10), PEG10 (gene 23089); assay: LTEA_HepaRG_PEG10: Life Technologies and Expression Analysis (LTEA) Assay for Paternally Expressed 10 (PEG10) using HepaRG (AID 2283520)
In short: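 Differentiated HepaRG cells, plated 48 h then switched to serum-free induction medium, were exposed in duplicate for 48 h to eight half-log concentrations topping at 100 uM in 0.5% DMSO. PEG10 mRNA was quantified by TaqMan qRT-PCR, normalised to ACTB, GAPDH and POLR2A.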

[13] = read-out: Nuclear factor NF-kappa-B p105 subunit (Homo sapiens) (UniProt P19838); assay: LTEA_HepaRG_NFKB1: Life Technologies and Expression Analysis (LTEA) Assay for Nuclear Factor Kappa B Subunit 1 (NFKB1) using HepaRG (AID 2283521);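 note: TaqMan qRT-PCR transcript normalised to ACTB GAPDH and POLR2A housekeeping genes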
In short: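 Differentiated human HepaRG cells were exposed for 48 h in serum-free induction medium to eight concentrations (top 100 uM, half-log steps, 0.5% DMSO), in duplicate. NFKB1 mRNA was measured by TaqMan qRT-PCR, normalized to ACTB/GAPDH/POLR2A, and fitted bidirectionally against DMSO.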

[14] = read-out: Protein phosphatase 2A (PPP2R4), PTPA (gene 5524); assay: LTEA_HepaRG_PPP2R4: Life Technologies and Expression Analysis (LTEA) Assay for Protein phosphatase 2A (PPP2R4) using HepaRG (AID 2283522)
In short: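 Differentiated HepaRG cells in serum-free induction medium were exposed in duplicate for 48 h to eight concentrations, top 100 uM with half-log dilutions, in 0.5% DMSO. PPP2R4 mRNA was quantified by TaqMan qRT-PCR, normalized to ACTB, GAPDH and POLR2A.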

[15] = read-out: Phosphatase and tensin (PTEN), PTEN (gene 5728); assay: LTEA_HepaRG_PTEN: Life Technologies and Expression Analysis (LTEA) Assay for Phosphatase and tensin (PTEN) using HepaRG (AID 2283523)
In short: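 Differentiated human HepaRG cells, plated 48 h then switched to serum-free induction medium, were exposed in duplicate for 48 h to eight half-log concentrations up to 100 uM in 0.5% DMSO. PTEN mRNA measured by TaqMan qRT-PCR, normalized to ACTB/GAPDH/POLR2A, bidirectional fit versus DMSO.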

[16] = read-out: solute carrier (SLC22A1), SLC22A1 (gene 6580); assay: LTEA_HepaRG_SLC22A1: Life Technologies and Expression Analysis (LTEA) Assay for solute carrier (SLC22A1) using HepaRG (AID 2283524)
In short: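 Human HepaRG cells were plated 48 h, switched to serum-free induction medium, then exposed in duplicate for 48 h to 8-point half-log series from 100 uM in 0.5% DMSO. SLC22A1 mRNA measured by qRT-PCR, normalized to ACTB/GAPDH/POLR2A, fitted bidirectionally versus DMSO.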

[17] = read-out: Interleukin 6 Receptor (IL6R), IL6R (gene 3570); assay: LTEA_HepaRG_IL6R: Life Technologies and Expression Analysis (LTEA) Assay for Interleukin 6 Receptor (IL6R) using HepaRG (AID 2283510)
In short: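 Differentiated human HepaRG cells, plated 48 h then switched to serum-free induction medium, were dosed in duplicate for 48 h at eight half-log concentrations up to 100 uM in 0.5% DMSO. IL6R mRNA quantified by qRT-PCR, normalized to ACTB/GAPDH/POLR2A; bidirectional fit versus DMSO.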

[18] = read-out: matrix metalloproteinase-3 (MMP3), MMP3 (gene 4314); assay: LTEA_HepaRG_MMP3: Life Technologies and Expression Analysis (LTEA) Assay for matrix metalloproteinase-3 (MMP3) using HepaRG (AID 2283519)
In short: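 Differentiated human HepaRG cells, plated 48 h on collagen I, were exposed in duplicate for 48 h in serum-free induction medium to eight half-log concentrations up to 100 uM in 0.5% DMSO. MMP3 mRNA was quantified by TaqMan qRT-PCR, normalised to ACTB, GAPDH and POLR2A.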

Measured: AC50

Sequence of Nuclear factor NF-kappa-B p105 subunit (Homo sapiens) (P19838 whole entry, looked up): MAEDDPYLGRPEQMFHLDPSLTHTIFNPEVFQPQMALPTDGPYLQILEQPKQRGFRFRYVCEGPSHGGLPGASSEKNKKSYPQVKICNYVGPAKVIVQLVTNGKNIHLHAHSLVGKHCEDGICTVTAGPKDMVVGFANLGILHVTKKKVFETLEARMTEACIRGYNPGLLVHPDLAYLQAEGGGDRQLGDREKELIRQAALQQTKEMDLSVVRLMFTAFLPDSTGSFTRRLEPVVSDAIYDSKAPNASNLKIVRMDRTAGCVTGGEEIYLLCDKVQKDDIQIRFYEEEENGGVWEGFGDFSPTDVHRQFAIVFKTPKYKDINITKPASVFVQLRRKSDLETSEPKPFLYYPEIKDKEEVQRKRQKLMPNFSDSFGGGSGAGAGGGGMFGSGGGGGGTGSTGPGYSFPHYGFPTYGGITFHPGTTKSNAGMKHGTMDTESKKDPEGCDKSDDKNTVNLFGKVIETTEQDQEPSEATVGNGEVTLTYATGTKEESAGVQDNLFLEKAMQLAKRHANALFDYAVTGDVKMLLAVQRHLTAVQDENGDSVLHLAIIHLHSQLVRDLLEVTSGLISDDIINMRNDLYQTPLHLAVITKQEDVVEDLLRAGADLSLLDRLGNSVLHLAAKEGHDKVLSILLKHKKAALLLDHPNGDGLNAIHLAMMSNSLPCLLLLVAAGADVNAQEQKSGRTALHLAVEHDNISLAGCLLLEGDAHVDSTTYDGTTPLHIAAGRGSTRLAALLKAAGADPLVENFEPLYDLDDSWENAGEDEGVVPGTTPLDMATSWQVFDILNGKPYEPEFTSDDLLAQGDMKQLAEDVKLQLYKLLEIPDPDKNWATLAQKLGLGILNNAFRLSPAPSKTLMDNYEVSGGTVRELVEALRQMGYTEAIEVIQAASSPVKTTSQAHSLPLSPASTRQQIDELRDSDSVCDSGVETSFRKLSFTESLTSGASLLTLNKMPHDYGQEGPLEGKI

O=C(O)CCN(C1(C(=O)NO)CCCC1)S(=O)(=O)c1ccc(Oc2ccc(F)cc2)cc1
not listed: [17] | [18]
inactive: all other assays above

CCOC(=O)COc1ccc2c(c1)CC(NCC(O)c1cccc(Cl)c1)CC2 (stereo unspecified)
active: [6] 2.77 µM | [8] 45.8 µM
not listed: [17] | [18]
inactive: all other assays above

CCCCC(CC)COC(=O)CCCCCCCCC(=O)OCC(CC)CCCC (stereo unspecified)
not listed: [13] | [17] | [18]
inactive: all other assays above

C1=CCCC=CCCC=CCC1
not listed: [4]
inactive: all other assays above

Cc1c(-c2cccnc2)c2ccccc2n1CCCCC(=O)O
not listed: [4] | [9] | [16] | [17] | [18]
inactive: all other assays above

CC(C)=CCC/C(C)=C\CO
not listed: [4] | [9]
inactive: all other assays above

CCCCCCCCCCCCc1ccccc1
not listed: [4] | [9]
inactive: all other assays above
